Rows were chosen to be rich in hits. Some 3.5% of all compounds tested hit in one or more screens of this group.
PPC-1+TRAIL kill = PPC-1 cancer cell killing with TRAIL present; PPC-1 cells + TRAIL, ATPLite viability luminescence; cell killing (% activity), % at 4 µM or 5 µM; 220,000 tested, 0.41% active; AID 1443;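 active = cell killing above 50% in the first pass at 4 µM, then a duplicate retest at 5 µM averaging 50% or more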;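 note: plate controls were cells with TRAIL plus DMSO for no effect and medium-only wells lacking cells for full effect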
Platelet DG rel = platelet dense granule release activity | human platelet-rich plasma, SFLLRN dense granule ATP release, luminescence | inhibition, %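 (compounds screened at 7.5 µM in platelet-rich plasma)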 | 300,000 tested, 0.22% active | AID 1663;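 active = mean replicate score, as percent of positive control, at or above 50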
TROY signal inh = TROY signaling inhibition. Q293 LMP1-TROYcd NF-kB luciferase reporter, 4 h. inhibition, % at 10 µM. 360,000 tested, 0.98% active;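 active = compounds whose plate-normalised and pattern-corrected inhibition of the luciferase reporter signal at the single screening dose is 50% or more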
C8 TRAIL sens = sensitizes caspase-8 expressing cells to TRAIL; NB7+C8 cells + TRAIL, ATPlite viability luminescence; inhibition (viability loss, TRAIL sensitization), % at 10 µM; 360,000 tested, 1% active; AID 624354;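 active = compounds causing at least 50% loss of cell viability in the single-dose screen, relative to plate controls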
TWEAK Fn14 block = inhibitors of TWEAK-Fn14 interaction signaling; TWEAK-stimulated Fn14 reporter cells, luciferase luminescence, 8 h; inhibition, % at 10 µM; 360,000 tested, 2% active; AID 1159606; in the data active = inhibition above about 50%
HSP90 refold inh = HSP90 refolding inhibition in rabbit reticulocyte lysate; 290,000 tested, 0.91% active; luciferase refolding luminescence, 3 h; inhibition, % at 5.6 µM;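 active = inhibition above the screen-wide mean plus 3 SD, computed separately per campaign, cut at about 16% in these data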;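 note: 0% = DMSO wells and 100% = 60 µM geldanamycin wells; inhibitors lower the luminescence because luciferase stays unfolded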
Active calls of the source: *.

CCc1ccc(NC(=O)C2CCN(S(=O)(=O)c3cccs3)CC2)cc1 was read as Platelet DG rel 0, TROY signal inh -3, C8 TRAIL sens 11, TWEAK Fn14 block 12 and HSP90 refold inh -3.
COc1ccc(S(=O)(=O)NC(=O)C2(C)CCN2C(=O)CC2CCCCC2)cc1OC (centres undefined) was read as TROY signal inh 2, C8 TRAIL sens -8 and TWEAK Fn14 block 7.
C=CCn1c(SCc2ccc(C(=O)Nc3nccs3)cc2)nnc1-c1ccc(C)c(Cl)c1 was read as PPC-1+TRAIL kill 20, Platelet DG rel 2, TROY signal inh 44, C8 TRAIL sens 23, TWEAK Fn14 block 92* and HSP90 refold inh -1.
COc1ccc(-c2nn(-c3ccccc3)cc2/C=N/NC(N)=S)cc1OC was read as PPC-1+TRAIL kill 26, Platelet DG rel 2, TROY signal inh 12, C8 TRAIL sens -24, TWEAK Fn14 block 69* and HSP90 refold inh 3.
O=C(NCc1ccco1)/C(=C\C=C\c1ccccc1)NC(=O)c1ccccc1Br was read as PPC-1+TRAIL kill 13, Platelet DG rel -3, TROY signal inh 70*, C8 TRAIL sens -3, TWEAK Fn14 block 7 and HSP90 refold inh 5.
For COc1cc(-c2cc3nc(NCc4cccc(Cl)c4)ccn3n2)cc(OC)c1OC the results were TROY signal inh 42, C8 TRAIL sens 20 and TWEAK Fn14 block 65*.
For CCCS(=O)(=O)NC(=O)C1(C)CCCN(C(=O)c2cncc(Br)c2)C1 (centres undefined) the results were TROY signal inh 5, C8 TRAIL sens -7 and TWEAK Fn14 block 16.
Screening CCN=C(NCC)SC1CC(=O)N(CCc2ccccc2)C1=O (centres undefined) returned Platelet DG rel -2, TROY signal inh -2, C8 TRAIL sens 3 and TWEAK Fn14 block -1.
For O=C(NC(=S)Nc1nc2ccccc2s1)c1ccco1 the results were PPC-1+TRAIL kill 11, Platelet DG rel -1, TROY signal inh 11, C8 TRAIL sens 77*, TWEAK Fn14 block 29 and HSP90 refold inh -7.
`CCOc1ccc(NC(=O)CSc2nnnn2C2CC2)cc1S(=O)(=O)N1CCCC1` gave TROY signal inh -11, C8 TRAIL sens 11 and TWEAK Fn14 block -20.
Screening Fc1ccccc1/C=C1\CCCC2=C1NC(=S)NC2c1ccccc1F (centres undefined) returned PPC-1+TRAIL kill 16, Platelet DG rel -7, TROY signal inh 3, C8 TRAIL sens 0, TWEAK Fn14 block 19 and HSP90 refold inh 14.
CN(C)S(=O)(=O)c1cccc(-c2nn(-c3ccccc3)cc2/C=C(\C#N)c2nc3ccccc3[nH]2)c1 was read as PPC-1+TRAIL kill 12, Platelet DG rel 7, TROY signal inh 1, C8 TRAIL sens 27, TWEAK Fn14 block 7 and HSP90 refold inh 5.
O=C(Nc1ccccc1)c1ccccc1NS(=O)(=O)c1ccc(Cl)s1 was read as PPC-1+TRAIL kill -2, Platelet DG rel 3, TROY signal inh 63*, C8 TRAIL sens -12, TWEAK Fn14 block 23 and HSP90 refold inh 0.
`O=C(O)c1ccc(/C=C(\c2nc3ccccc3[nH]2)c2nc3ccccc3s2)cc1` gave PPC-1+TRAIL kill 26, Platelet DG rel 0, TROY signal inh -32, C8 TRAIL sens 3, TWEAK Fn14 block 2 and HSP90 refold inh 0.
CC(C)=C1C2CCC1C(C(=O)Nc1sc(C)c(-c3ccc(C(C)C)cc3)c1C(N)=O)C2C(=O)O (centres undefined) was read as PPC-1+TRAIL kill 5, Platelet DG rel -1, TROY signal inh 51*, C8 TRAIL sens -8, TWEAK Fn14 block 36 and HSP90 refold inh 0.
For Cc1ccccc1NC(=O)c1cc(C(=O)c2cc(Cl)ccc2O)cn(-c2ccccc2C)c1=O the results were PPC-1+TRAIL kill 16, Platelet DG rel 9, TROY signal inh 38, C8 TRAIL sens 26, TWEAK Fn14 block 87* and HSP90 refold inh -5.
`N/C(=N\OC(=O)c1ccccc1Cl)c1cccc([N+](=O)[O-])c1` gave Platelet DG rel 4, TROY signal inh 6, C8 TRAIL sens 15, TWEAK Fn14 block 20 and HSP90 refold inh 12.
`CCN(CC(=O)N1CCOCC1)S(=O)(=O)c1cc(Cl)ccc1Cl` gave Platelet DG rel 30, TROY signal inh -4, C8 TRAIL sens -2, TWEAK Fn14 block 1 and HSP90 refold inh 2.
Screening COc1ccc(N2CCN(C(=O)C(Cc3ccccc3)n3cccc3)CC2)cc1 (centres undefined) returned PPC-1+TRAIL kill 82*, Platelet DG rel 28, TROY signal inh 9, C8 TRAIL sens -8, TWEAK Fn14 block 7 and HSP90 refold inh 2.
`O=C(NCc1ccc2c(c1)OCO2)c1[nH]c(C(F)(F)F)nc1-c1ccccc1` gave TROY signal inh -8, C8 TRAIL sens -4 and TWEAK Fn14 block 24.
For CC1Cc2cc(-c3csc(NC(=O)Cc4cccs4)n3)ccc2N1S(C)(=O)=O (centres undefined) the results were PPC-1+TRAIL kill 1, Platelet DG rel -6, TROY signal inh 75*, C8 TRAIL sens 45, TWEAK Fn14 block 101* and HSP90 refold inh -2.
For CCOC(=O)NC(=O)CSc1nc(C)cc(C)c1C#N the results were PPC-1+TRAIL kill 37, Platelet DG rel -2, TROY signal inh -48, C8 TRAIL sens 72*, TWEAK Fn14 block 32 and HSP90 refold inh 8.
O=C(CN1C(=O)NC(Cc2ccccc2)C1=O)Nc1ccccc1 (centres undefined) was read as PPC-1+TRAIL kill -8, Platelet DG rel -3, C8 TRAIL sens -10, TWEAK Fn14 block 97* and HSP90 refold inh 2.
O=C(NNc1ccccc1Br)C(O)(c1cccc(C(F)(F)F)c1)c1cccc(C(F)(F)F)c1 was read as PPC-1+TRAIL kill 15, Platelet DG rel -4, TROY signal inh 57*, C8 TRAIL sens 24, TWEAK Fn14 block 73* and HSP90 refold inh 4.
CC(=O)Nc1cc([N+](=O)[O-])ccc1N1CCOCC1 was read as PPC-1+TRAIL kill -4, Platelet DG rel 2, TROY signal inh -10, C8 TRAIL sens -5, TWEAK Fn14 block -1 and HSP90 refold inh -2.
COc1ccc2[nH]c3c(c2c1)CCN1C(=O)N([C@@H](C)C(=O)NCCc2ccc(F)cc2)C(=O)[C@]31C was read as Platelet DG rel 0, TROY signal inh -8, C8 TRAIL sens 5, TWEAK Fn14 block -9 and HSP90 refold inh 1.
Screening COc1ccccc1OCC(=O)NCC1CCCN(C(=O)c2cccc(C)c2)C1 (centres undefined) returned TROY signal inh 9, C8 TRAIL sens -5 and TWEAK Fn14 block 2.
`COc1ccc(-c2csc(/C(C#N)=C\c3ccc(O)c([N+](=O)[O-])c3)n2)cc1OC` gave PPC-1+TRAIL kill 4, Platelet DG rel 2, TROY signal inh 36, C8 TRAIL sens 1, TWEAK Fn14 block 60* and HSP90 refold inh 0.
COc1cccc2cc(-c3nnc(-c4ccccc4)o3)c(=O)oc12 was read as Platelet DG rel 13, TROY signal inh 70*, C8 TRAIL sens 38, TWEAK Fn14 block 73* and HSP90 refold inh 4.
COC(=O)c1ccc(CN2C(=O)NC3(CCCCC3C)C2=O)o1 (centres undefined) was read as PPC-1+TRAIL kill 15, Platelet DG rel -1, C8 TRAIL sens 14, TWEAK Fn14 block 53* and HSP90 refold inh 0.

Screening results (PubChem BioAssay)
